Among the data in PubChem BioAssay (EPA / NIEHS) are outcome values, retold here.

Active and inactive are the calls of the source. The calls were made as follows: active = hit-call score of the fitted dose curve at least 0.9, where 1 is the maximum; inactive = score below 0.9.

Read-out in the test: MYC, MYC (gene 4609)
As to the kind of experiment: LTEA_HepaRG_MYC: Life Technologies and Expression Analysis (LTEA) Assay for MYC using HepaRG (AID 2283518). As to conditions: mRNA level, 48 h; actives raise or lower the signal. The method, then: LTEA_HepaRG is a cell based, multiplexed-readout assay that uses HepaRG, a human liver cell line, with measurements taken at 48 hours after chemical dosing on a 96-well plate.LTEA_HepaRG_MYC is one of 102 assay component(s) measured in the LTEA HepaRG cell culture assay. It is a marker of Cell proliferation, survival, death.Data from the assay component LTEA_HepaRG_MYC was analyzed into 1 endpoint. This assay endpoint, LTEA_HepaRG_MYC, was analyzed with bidirectional fitting relative to DMSO as the negative control and baseline of activity. Using a type of inducible reporter, measures of mRNA induction for gain or loss-of-signal activity can be used to understand regulation of transcription factor activity. To generalize the intended target to other relatable targets, this assay endpoint is annotated to the dna binding intended target family, where the subfamily is basic helix-loop-helix leucine zipper.
A total of 1060 chemcials from the ToxCast library were tested in eight-point concentration-response experiments. Cell culture and cytotoxicity assays were conducted at Thermo Fisher Scientific's Custom Services facility (Madison, WI). A single lot of human HepaRG cells (Thermo Fisher Scientific, Frederick, MD) was used for the cell culture experiments. 96-well format collagen type I coated plates of human HepaRG cells were prepared using established methods. Briefly, cryopreserved HepaRG cells were thawed, plated at a density of approximately 100,000 cells/well in HepaRG Thaw, Plate, and General Purpose media (HPRG770, Thermo Fisher Scientific), and incubated for 48 hours. 0.5% DMSO was selected as vehicle control to balance the requisite need of DMSO in HepaRG cultures to maintain differentiation (for example, baseline metabolism, proportions of hepatocytes vs. cholangiocytes), while enabling further hepatic receptor pathway activation (for example, PXR and CAR) in response to chemical exposure. 48 hours after plating, the culture medium was replaced with HepaRG Serum-Free Incudtion Media. Cells were exposed to each test chemical in duplicate and maintained in CO2 incubators for another 48 hours. Chemical plates were thawed to room temperature and 200x concentrations of treatment groups were prepared. 8-point conentration-reponse curves were made with the highest exposure at 100 uM, followed by half-log dilutions, all in 0.5% DMSO. Each test plate contained variouse controls, induction positive controls (1mM phenobarbital), cytotoxicity positive controls ([…] aflatoxin B1), vehicle controls (0.5% DMSO), and total lysis controls (0.5% DMSO). Cell morphology images were taken using an Essen IncuCyte FLR automated microscope, with six 96-well plates imaged in about 24 minutes. Images were captured and exported and JPEG files. Spent culture media was transfered to black-well plates for the LDH assay, and remaining media was sorted at -80 C for later use. Cells were treated with RLT buffer and frozen until shipped for gene expression analysis. Total RNA was isolated from the cell suspension in 75 uL of Buffer RLT (Qiagen, Germantown, MD 20874) by Quintiles/Expression Analysis (Durham, NC) using a custom isolation procedure. Total RNA from each plate well was transferred to a preamplification plate. Fluidigm's 96.96 Dynamic ArrayTM (Fluidigm, Amsterdam, the Netherlands) technology was used for gene expression analyses by quantitative reverse transcription polymerase chain reaction (qRT-PCR, performed by Quintiles/Expression Analysis, Durham, NC)89. Standard TaqManTM Assays (Applied Biosystems/ThermoFisher Scientific, Foster City, CA) were used to assess the expression of 93 genes selected based on their selectivity and sensitivity to important hepatic receptors known to be modulated by environmental chemicals; importance in human hepatocyte functionality; and hepatotoxicity. […]
With `COc1ccccc1N`, the compound was classed as inactive.
On to `Oc1c(Cl)cc(Cl)cc1Cl`, for which the compound was classed as inactive.
With `CCCCCCCCCCCCc1cccc(S(=O)(=O)O)c1`, the compound was classed as inactive.
As for `Cc1cc(C)cc(C)c1`, the compound was classed as inactive.
`N#Cc1cccnc1`: the outcome was inactive.
As for `OCCN(CCO)CCO`, the compound was called inactive.
In the case of `Clc1cccc(Cl)c1Cl`, the call was inactive.
In the case of `O=C(N[C@H]1CN2CCC1CC2)c1ccc2c(c1)OCCO2` it was “inactive”.
As for `CC(C)O.CC(C)O.OCCN(CCO)CCO.OCCN(CCO)CCO.[Ti]`, the call was inactive.
Regarding `Oc1cc(Cl)c(Cl)cc1Cl`, the compound was called inactive.
As for `Clc1cccc(Cl)c1`, the outcome was inactive.
Consider `O=C(O)C1(c2ccc3c(c2)OC[C@H](Cc2ccc(-c4ccccc4)cc2)[C@H]3O)CCCC1`, for which the call was inactive.
For `CN(C)C(=S)S`, the compound was classed as inactive.
For `CC(C)(C)c1ccccc1O`, the compound was classed as inactive.
